Structures are written as SMILES. Active and inactive are the calls of the source.

5 molecules from PubChem BioAssay can be followed below.

Assay [1] in a line: small molecules captured by biotinylated probe aFSTL3 – biochemical, small-molecule microarray, fluorescence 635/667, stem cell growth factor project, primary screen (AID 1064).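 Note: measures binding of the biotinylated anti-FSTL3 antibody to printed compounds.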 The following applies: higher = more signal.
Assay [2] can be described thus: binders from COS7 lysate, DM2A8 probe, primary screen, torsin A project, cell lysate, small-molecule microarray, fluorescence 635/667 (AID 1065). Conditions: higher = more signal, COS7 lysate expressing mutant human TOR1A.
The nature of assay [3]: small molecules captured by biotinylated probe aFGF2 – biochemical, small-molecule microarray, fluorescence 635/667, stem cell growth factor project, primary screen (AID 1067).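 Note: measures binding of biotinylated aFGF2 protein to printed compounds on slides; z-score merges feature fluorescence and signal-to-noise across triplicate slides.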 Conditions: higher = more signal.
The nature of assay [4]: small molecules captured by biotinylated probe aFGF10 – biochemical, small-molecule microarray, fluorescence 635/667, stem cell growth factor project, primary screen (AID 1071).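 Note: score merges 667 nm spot intensity and signal to noise from triplicate slides.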 The following applies: higher = more signal.
Assay [5] addresses Neurogenic locus notch homolog protein 2 (Homo sapiens) (UniProt Q04721). The experiment in a line: small molecules binding Notch2 protein – biochemical, small-molecule microarray, 635 nm fluorescence, stem cell growth factors, primary screen (AID 1073). The following applies: higher = more signal.
In assay [6] the target is Pro-neuregulin-1, membrane-bound isoform (Homo sapiens) (UniProt Q02297). The experiment in a line: small molecules binding neuregulin-1 protein – biochemical, small-molecule microarray, fluorescence 635/667, psychiatric disease protein project, primary screen (AID 1075).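 Note: score combines 667 nm spot fluorescence with signal to noise.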 The following applies: NRG1 binding, 635 nm fluorescence, higher = more signal.
Chain of Pro-neuregulin-1, membrane-bound isoform (Homo sapiens) (Q02297 whole entry, looked up, the tested form may be a part, canonical isoform): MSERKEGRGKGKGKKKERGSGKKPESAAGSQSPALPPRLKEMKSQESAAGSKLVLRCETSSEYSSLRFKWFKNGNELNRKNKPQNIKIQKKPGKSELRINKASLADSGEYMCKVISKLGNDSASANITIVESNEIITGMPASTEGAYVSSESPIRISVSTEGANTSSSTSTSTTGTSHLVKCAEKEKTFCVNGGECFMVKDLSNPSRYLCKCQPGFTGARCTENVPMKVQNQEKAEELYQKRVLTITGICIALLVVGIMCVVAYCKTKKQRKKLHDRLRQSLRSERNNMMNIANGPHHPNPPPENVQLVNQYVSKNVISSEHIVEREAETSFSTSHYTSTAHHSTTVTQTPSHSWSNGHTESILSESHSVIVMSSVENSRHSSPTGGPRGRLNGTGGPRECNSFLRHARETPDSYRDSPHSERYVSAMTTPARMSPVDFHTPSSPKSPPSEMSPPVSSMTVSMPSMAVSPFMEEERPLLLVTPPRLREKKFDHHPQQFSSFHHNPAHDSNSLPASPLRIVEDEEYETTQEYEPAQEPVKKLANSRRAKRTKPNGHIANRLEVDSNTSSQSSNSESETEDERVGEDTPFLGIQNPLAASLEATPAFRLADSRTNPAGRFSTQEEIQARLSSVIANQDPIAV
For assay [7], the system named is Neuregulin-1 EGF-like domain. Kind of assay: small molecules binding NRG1 EGF domain – biochemical, small-molecule microarray, 635 nm fluorescence, primary screen (AID 1081).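 Note: binding of the protein to compounds printed on small-molecule microarray slides.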 Conditions: higher = more signal.
The nature of assay [8]: FRG1 expression reporter modulators in myotubes – cell-based, C2C12 myotubes, firefly/Renilla luciferase, luminescence, FRG1 inhibition for FSHD, primary screen (AID 1084). The following applies: FRG1 promoter luciferase, higher = more signal, called active from +8 up or from −8 down.
A short description of assay [9]: small molecules captured by biotinylated probe aFST – biochemical, small-molecule microarray, fluorescence 635/667, stem cell growth factor project, primary screen (AID 1086).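 Note: score merges 667 nm fluorescence with signal-to-noise of each printed compound spot.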 The following applies: higher = more signal.
Assay [10] can be described thus: binders of probe aHhip on microarray, primary screen, stem cell growth factor project, biochemical, small-molecule microarray, fluorescence 635/667 (AID 1087).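 Note: score merges spot fluorescence at 667nm with spot signal to noise ratio.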 The following applies: higher = more signal.
Assay [11] has as its system PRMT1 (protein arginine N-methyltransferase 1). The experiment in a line: small molecules binding arginine methyltransferase PRMT1 – biochemical, small-molecule microarray, 635 nm fluorescence, primary screen (AID 1088).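 Note: binding of Prmt1 protein to compounds spotted on small-molecule microarray slides.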 The following applies: higher = more signal.
The nature of assay [12]: growth effects on S. cerevisiae YJM789 – YJM789 clinical isolate, OD600, 24 h, basal, primary screen (AID 1089).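 Note: growth of clinical yeast isolate S. cerevisiae YJM 789 seeded 1000 cells per well; test concentration not given here.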 The following applies: higher = more signal, called active from +8 up or from −8 down.
A short description of assay [13]: S. pombe growth modifiers, basal conditions – strain 972, OD600, 24 h, no modulator, primary screen (AID 1090).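 Note: basal condition with compound alone and no growth modifier present; test concentration not given here.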 Conditions: S. pombe 972 growth, higher = more signal, called active from +8 up or from −8 down.
The nature of assay [14]: budding yeast growth modifiers under rapamycin – strain BY4716, OD600, 96 h, primary screen (AID 1091). Note: test concentration not given here. Conditions: S. cerevisiae BY4716 + rapamycin, higher = more signal, called active from +8 up or from −8 down.
Assay [15] addresses Torsin-1A-interacting protein 2 (Homo sapiens) (UniProt Q8NFQ8). Kind of assay: small molecules binding lysate-expressed LULL1 – cell lysate, human LULL1 lysate, 635/667 nm fluorescence, primary screen (AID 1092).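 Note: probe is lysate of COS7 cells overexpressing human LULL1; score merges per-feature 667 nm fluorescence with signal-to-noise.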 Conditions: small-molecule microarray, hLULL1 lysate binding, 635 nm fluorescence; higher = more signal.
Assay [16] can be described thus: optical density change of DRC41 E. coli – strain DRC41, OD650, 24 h, E. coli filamentation project, primary screen (AID 1093).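 Note: MC1000 strain lacking acrAB efflux and sulA so SOS filamentation is blocked; test concentration not given here.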 The following applies: E. coli DRC41 growth, higher = more signal, called active from +8 up or from −8 down.
Assay [17] can be described thus: probe aLefty2 binding to arrayed compounds – biochemical, biotinylated probe, 635/667 nm fluorescence, primary screen (AID 1094).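 Note: score merges spot fluorescence near 667 nm with spot signal-to-noise ratio.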 Conditions: small-molecule microarray, higher = more signal.
For assay [18], the system named is Noggin (protein binding on small-molecule microarray). The experiment in a line: small molecules binding Noggin protein – biochemical, 635/667 nm fluorescence, primary screen (AID 1095).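 Note: score merges 667 nm feature fluorescence with signal to noise over triplicate slides.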 Conditions: 635 nm fluorescence, higher = more signal.
The target of assay [19] is Neurogenic locus notch homolog protein 3 (Homo sapiens) (UniProt Q9UM47). The experiment in a line: small molecules binding NOTCH3 protein – biochemical, 635/667 nm fluorescence, primary screen (AID 1096). Conditions: small-molecule microarray, 635 nm fluorescence, higher = more signal.
Chain of Neurogenic locus notch homolog protein 3 (Homo sapiens) (Q9UM47 whole entry, looked up): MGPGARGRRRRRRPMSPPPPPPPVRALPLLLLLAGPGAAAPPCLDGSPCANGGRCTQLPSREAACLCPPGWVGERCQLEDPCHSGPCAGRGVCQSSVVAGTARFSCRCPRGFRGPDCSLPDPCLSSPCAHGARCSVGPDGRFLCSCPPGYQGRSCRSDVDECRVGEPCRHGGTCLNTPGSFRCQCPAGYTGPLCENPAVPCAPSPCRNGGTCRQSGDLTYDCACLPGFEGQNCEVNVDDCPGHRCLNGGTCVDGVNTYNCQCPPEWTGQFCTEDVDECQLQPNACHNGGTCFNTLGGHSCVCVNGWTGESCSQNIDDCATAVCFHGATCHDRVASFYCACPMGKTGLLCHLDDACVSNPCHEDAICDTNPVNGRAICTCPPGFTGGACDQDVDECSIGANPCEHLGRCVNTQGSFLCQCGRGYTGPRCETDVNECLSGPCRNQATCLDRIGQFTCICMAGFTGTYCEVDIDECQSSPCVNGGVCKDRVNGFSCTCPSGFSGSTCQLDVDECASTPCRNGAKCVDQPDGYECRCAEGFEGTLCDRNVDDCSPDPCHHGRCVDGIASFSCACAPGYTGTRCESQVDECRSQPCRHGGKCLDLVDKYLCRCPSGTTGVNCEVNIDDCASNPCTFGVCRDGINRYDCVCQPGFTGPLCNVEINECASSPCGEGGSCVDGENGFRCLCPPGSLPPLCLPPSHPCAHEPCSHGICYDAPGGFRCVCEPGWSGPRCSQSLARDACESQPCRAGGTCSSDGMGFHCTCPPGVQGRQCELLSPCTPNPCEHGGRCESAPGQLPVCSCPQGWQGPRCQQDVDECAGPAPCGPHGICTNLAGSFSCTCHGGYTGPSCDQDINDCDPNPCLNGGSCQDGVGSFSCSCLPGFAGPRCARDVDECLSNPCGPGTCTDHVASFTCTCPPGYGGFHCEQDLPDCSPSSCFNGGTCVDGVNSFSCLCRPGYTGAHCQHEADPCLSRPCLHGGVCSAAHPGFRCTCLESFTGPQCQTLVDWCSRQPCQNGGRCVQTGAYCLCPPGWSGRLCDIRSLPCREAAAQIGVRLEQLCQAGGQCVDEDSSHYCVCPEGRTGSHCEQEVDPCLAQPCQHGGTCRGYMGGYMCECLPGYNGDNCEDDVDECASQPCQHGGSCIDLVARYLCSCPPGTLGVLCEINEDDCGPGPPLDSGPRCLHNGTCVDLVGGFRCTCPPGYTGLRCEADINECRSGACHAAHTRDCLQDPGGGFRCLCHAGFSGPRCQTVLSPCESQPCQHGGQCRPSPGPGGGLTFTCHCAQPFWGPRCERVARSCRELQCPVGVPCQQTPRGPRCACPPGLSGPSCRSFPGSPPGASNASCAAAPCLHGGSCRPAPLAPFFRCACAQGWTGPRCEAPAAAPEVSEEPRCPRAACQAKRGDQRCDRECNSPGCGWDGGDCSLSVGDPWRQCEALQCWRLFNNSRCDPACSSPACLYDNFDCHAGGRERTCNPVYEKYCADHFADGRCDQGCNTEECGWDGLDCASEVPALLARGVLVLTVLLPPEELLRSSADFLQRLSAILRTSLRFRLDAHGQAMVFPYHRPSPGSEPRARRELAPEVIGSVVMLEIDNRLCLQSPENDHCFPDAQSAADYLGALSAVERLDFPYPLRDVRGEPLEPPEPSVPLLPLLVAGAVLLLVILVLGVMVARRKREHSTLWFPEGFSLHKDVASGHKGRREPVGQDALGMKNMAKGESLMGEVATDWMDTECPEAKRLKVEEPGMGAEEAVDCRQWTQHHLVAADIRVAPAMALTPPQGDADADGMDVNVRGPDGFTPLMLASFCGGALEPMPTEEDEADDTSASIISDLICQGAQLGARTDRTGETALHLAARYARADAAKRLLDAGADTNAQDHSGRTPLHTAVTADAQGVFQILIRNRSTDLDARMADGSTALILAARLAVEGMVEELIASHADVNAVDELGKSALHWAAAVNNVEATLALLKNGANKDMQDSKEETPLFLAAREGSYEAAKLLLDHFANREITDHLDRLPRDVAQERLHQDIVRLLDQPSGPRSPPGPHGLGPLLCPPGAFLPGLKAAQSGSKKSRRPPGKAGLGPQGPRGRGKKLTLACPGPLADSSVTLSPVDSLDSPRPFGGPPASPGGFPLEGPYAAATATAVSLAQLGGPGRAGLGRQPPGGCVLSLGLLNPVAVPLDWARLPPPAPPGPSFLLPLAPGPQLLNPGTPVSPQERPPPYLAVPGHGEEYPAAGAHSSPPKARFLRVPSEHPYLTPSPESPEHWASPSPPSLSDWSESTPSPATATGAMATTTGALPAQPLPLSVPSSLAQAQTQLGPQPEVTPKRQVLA
Assay [20] is described as follows: probe aEGFR binding to arrayed compounds – biochemical, biotinylated probe, 635/667 nm fluorescence, primary screen (AID 1097).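 Note: probe is a biotinylated anti-EGFR antibody binding compounds printed on slides; score combines fluorescence near 667 nm and signal to noise of each spot.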 Conditions: small-molecule microarray, higher = more signal.

Chain of Torsin-1A-interacting protein 2 (Homo sapiens) (Q8NFQ8 whole entry, looked up): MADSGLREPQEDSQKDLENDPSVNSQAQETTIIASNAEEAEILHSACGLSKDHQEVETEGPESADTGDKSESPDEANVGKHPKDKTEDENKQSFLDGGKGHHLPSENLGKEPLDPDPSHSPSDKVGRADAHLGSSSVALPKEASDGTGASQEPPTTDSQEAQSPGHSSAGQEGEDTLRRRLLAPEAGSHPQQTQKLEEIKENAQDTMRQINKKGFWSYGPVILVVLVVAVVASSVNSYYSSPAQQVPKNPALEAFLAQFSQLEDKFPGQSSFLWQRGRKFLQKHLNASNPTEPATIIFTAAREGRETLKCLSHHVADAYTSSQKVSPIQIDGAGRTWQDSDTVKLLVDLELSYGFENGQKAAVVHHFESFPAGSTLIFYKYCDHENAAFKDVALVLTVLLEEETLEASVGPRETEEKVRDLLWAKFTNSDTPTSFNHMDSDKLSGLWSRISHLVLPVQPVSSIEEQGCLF

For the molecule `CN(C)CCCCCCNC(=O)[C@H]1C[C@H]2C(=O)N[C@@H](CCCCN)C(=O)N2[C@H]1c1ccc(O)cc1`, the composite z-score in assay [1] was found to be 3.42; in assay [2], 2.29; in [3] it was 0.762; in [4] it was 1.14; in [5] it was 1.27; in [6] it was 2.51. In addition, the composite z-score in assay [7] came out at 1.5; in [9], 3.49; in [10] it was 1.84; in assay [11], 1.54; in assay [15] it was 4.58; in assay [17], 1.76. The values for the composite z-score in [18], in assay [19] and in assay [20] were 2.02, 1 and 1.15, respectively. Moreover, the z-score in assay [8] is 0.369 (inactive); in [12], -0.329 (inactive); in [13] it was -2.88 (inactive); in assay [14] it was -0.02 (inactive); in assay [16], -0.151 (inactive).
For the molecule `COc1ccc(CCNC(=O)[C@@]2(Sc3ccc(C)cc3)CC(=O)N(Cc3ccccc3Cl)[C@@H]2c2ccc(CO)cc2I)cc1`, the composite z-score in assay [1] is 0.91; in [2], -0.548; in assay [3], -0.105; in assay [4], 0.0404; in assay [5], -1.02; in [6], 1.2. Further, the composite z-score was 0.883 in assay [7]; -0.299 in assay [9]; 0.0695 in assay [10]; 1.26 in assay [11]; 1.8 in [15]; 0.0349 in [17]. Besides, the composite z-score in [18] is -0.284; in assay [19], -0.788; in assay [20] it was -0.185. The z-score in assay [8] was -2.03 (inactive); in assay [12], -1.62 (inactive); in assay [13], -3.24 (inactive); in assay [14] it was 1.72 (inactive); in assay [16], 0.68 (inactive).
`C[C@]1(C(=O)NCc2ccccc2)c2ccccc2C(=O)N(Cc2cc(F)cc(C(F)(F)F)c2)[C@H]1c1ccc(CO)cc1`: the composite z-score is 0.46 in assay [1]; -0.512 in assay [2]; -0.0894 in [3]; -0.0459 in assay [4]; -0.706 in [5]; -0.353 in [6]. The composite z-score is 1.26 in assay [7]; -0.344 in assay [9]; -0.0994 in assay [10]; 0.113 in assay [11]; 2.68 in assay [15]; -0.0508 in assay [17]. In addition, the composite z-score in assay [18] is -1.67; in assay [19], -1.37; in [20], -0.253. Moreover, the z-score in assay [8] was -3.12 (inactive); in assay [12], 0.328 (inactive); in assay [13], -0.325 (inactive); in [14] it was -0.0212 (inactive); in [16], 0.808 (inactive).
Regarding `O=C(CS)NCCCCCCNC(=O)[C@H]1C[C@H]2C(=O)N3CCC[C@H]3C(=O)N2[C@H]1c1cccc(OCCO)c1`, the composite z-score in [1] was 0.255; in assay [2], 0.7; in assay [3], -0.0802; in assay [4], 0.635; in assay [5], 0.698; in assay [6] it was 1.23. For the same molecule, the composite z-score amounted to 1.4 in assay [7]; 0.189 in [9]; 0.235 in [10]; 1.5 in [11]; 3.05 in [15]; 0.105 in assay [17]. Moreover, the composite z-score stood at 0.858 in assay [18], 1.1 in assay [19] and 0.0219 in assay [20]. The z-score was 0.865 (inactive) in [8]; -0.319 (inactive) in assay [12]; -0.26 (inactive) in assay [13]; 0.0927 (inactive) in assay [14]; -0.983 (inactive) in assay [16].
Consider `C=CCOC(=O)[C@@H]1[C@H]2C(=O)O[C@H](c3ccccc3)[C@H](c3ccccc3)N2[C@H](c2ccc(OCCOC(=O)[C@@H]3C[C@@H]4C(=O)N[C@@H](Cc5ccccc5)C(=O)N4[C@@H]3c3cccc(OCCO)c3)cc2)[C@@]12C(=O)Nc1ccc(I)cc12`, for which the composite z-score was 0.224 in assay [1]; 0.63 in [2]; -0.0566 in [3]; 0.764 in assay [4]; 1.03 in assay [5]; 1.03 in [6]. Moreover, the composite z-score was 1.06 in [7]; 0.043 in [9]; -0.0196 in assay [10]; 1.53 in [11]; 1.83 in assay [15]; -0.0286 in assay [17]. Further, the values for the composite z-score in assay [18], in assay [19] and in assay [20] were 1.5, 0.974 and 0.0042, respectively. Moreover, the z-score in assay [8] was 1.06 (inactive); in [12] it was 1.39 (inactive); in [13], 2.04 (inactive); in assay [14], 4.55 (inactive); in [16] it was 0.0087 (inactive).
